Sampled rows, rich in hits. Any-hit rate of the full collection: about 7.9%.
HT1080 IDH1KD tx: kills HT-1080 cells with IDH1 knockdown; HT-1080 IDH1 knockdown viability, ATP luminescence, 48 h; Potency, µM (top dose mostly 46.1 µM), most hits filed as cytotoxic; actives 2% (n = 360,000); AID 686971
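CellTiter-Glo luminescence after 48 h compound exposure at 37 degrees C of IDH1-knockdown HT-1080 cells in 5% FBS RPMI. %Activity scaled between DMSO wells and cell-free media wells, with curves fitted and assigned curve classes.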
SW480 rerep: DNA re-replication induction in SW480 cells; SW480 DNA re-replication, Hoechst DNA content imaging, 48 h; Potency, µM (titrated, usually from 46.1 µM), usual class: activators; actives 1.8% (n = 340,000); AID 624297; also: nearly all actives have a fitted effect of over 55% in size
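Image-based read-out: total Hoechst fluorescence of nuclei (405 nm excitation, 500-530 nm emission), with hits raising the fraction of high-intensity nuclei. SW480 colon cells incubated 48 hr with compounds at 37 C.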
KB-V1 cytotox: KB-V1 MDR subline cytotoxicity | KB-V1 MDR cells viability, CellTiter-Glo, 72 h | actives 3.4% (n = 400,000) | Potency, µM (top dose mostly 46.1 µM), actives largely listed as cytotoxic | AID 1347076; also: nearly all actives have a fitted effect of over 60% in size
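In this primary screen, KB-V1 cells overexpressing P-gp are incubated with library compounds (lowest to highest concentration) for 72 h at 37 degrees C before a luminescent ATP viability read.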
HT1080NT lethal: kills 2HG-producing HT-1080-NT fibrosarcoma cells; Potency, µM (series often up to 46.1 µM), hits mostly cytotoxic; actives 1.6% (n = 360,000); AID 686970; HT-1080-NT fibrosarcoma viability, CellTiter-Glo ATP luminescence, 48 h;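 also: NT is the 2HG producing partner of a matched IDH1 knockdown line; nearly all actives have a fitted effect of over 55% in size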
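A 48-hour cytotoxicity screen used HT-1080-NT cells plated 2 hours before compound delivery. ATP-based CellTiter-Glo luminescence measured viability, normalized to DMSO and no-cell controls.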
KB-3-1 tox: kills parental KB-3-1 adenocarcinoma cells; actives 1.4% (n = 400,000); Potency, µM (titrated, usually from 46.1 µM), actives largely listed as cytotoxic; KB-3-1 viability, CellTiter-Glo ATP luminescence, 72 h; also: nearly all actives have a fitted effect of over 60% in size
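Luminescent ATP read-out (CellTiter-Glo) measures survival of drug-naive KB-3-1 cells after 72 h compound exposure at 37 °C. Titration series was screened from lowest to highest concentration, with DMSO vehicle plates as background controls.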
MCF10A rereplic: inducers of DNA re-replication in MCF 10A breast cells; Potency, µM (doses to about 46.1 µM), most hits filed as activators; actives 2.9% (n = 350,000); MCF 10A DNA re-replication, Hoechst nuclear intensity, 48 h; also: nearly all actives have a fitted effect of over 50% in size
A number is an active result; – = inactive; ? = inconclusive; · = no result shown; [ ] = remark or other dose. Calls follow the shape of the dose curve; as a rule, active = well fitted curve in the direction sought with a large enough effect; inconclusive = small, poorly fitted or top-dose-only effect, or another doubt; inactive = no such curve, though single readings can be large; an effect the other way counts as inactive or inconclusive.

SMILES	HT1080 IDH1KD tx	SW480 rerep	KB-V1 cytotox	HT1080NT lethal	KB-3-1 tox	MCF10A rereplic
CCN1CCN(C(=O)c2ccc3c(=O)n(CCc4ccccc4)c(=O)[nH]c3c2)CC1	–	29µM	–	–	–	?
O=C1/C(=C/c2ccc(Br)cc2)Oc2cc(O)ccc21	?	?	?	–	–	14.6µM
Cc1cccc(OCC(=O)Nc2ccc3nc(Nc4cccc(C(F)(F)F)c4)cc(C)c3c2)c1	·	·	–	·	–	·
CCCCCCCCN1C(=O)[C@H](CC(=O)NCc2cccc(C(F)(F)F)c2)C[C@@]2(C(=O)OC)CCCCC=C12	?	·	16µM	?	?	·
Cc1onc(-c2ccccc2)c1-c1nnc(CN2CCN(S(=O)(=O)c3ccccc3F)CC2)o1	–	–	3.3µM	–	?	–
CCC[C@H]1NC(=O)[C@H](C)N(C)C(=O)C(C)(C)C(=O)C(C)NC(=O)[C@H](Cc2ccc(OC)cc2)N(C)C(=O)[C@H](C(C)C)N(C)C(=O)CNC(=O)[C@H](CC(C)C)N(C)C(=O)CNC(=O)[C@H]([C@@H](C)CC)OC(=O)[C@H]1C (stereo not given in full)	1µM	?	–	0.82µM	–	1.5µM
OCCCn1c(-c2ccccc2)csc1=Nc1ccccc1	–	–	?	–	–	?
O=C(NC1CCCCC1)C(c1cccnc1)N(C(=O)CCl)c1cccc(Cl)c1 (stereo not given)	1.8µM	4.1µM	21µM	5.2µM	23µM	13µM
CCOc1ccc(S(=O)(=O)Oc2ccc3ccccc3c2)cc1	–	–	?	–	?	?
CCCN1CCN(CCCNC(=O)c2cc3c(s2)-c2ccccc2OC3)CC1	?	?	?	23µM	–	–
CCC(C)(C)n1nnnc1CN(Cc1cc2cc(OC)ccc2[nH]c1=O)C1CCCC1	–	?	18µM	–	–	5.8µM
N#C/C(=C\c1ccc(Sc2ccccc2)o1)c1nc2ccccc2[nH]1	–	–	–	–	–	–
CC1(C)Cc2c(cnn2-c2ccccc2)C(=O)/C1=N\NC(=O)c1ccncc1	–	–	–	–	–	–
CCOc1cc(C(=O)N2CCN(C/C=C/c3ccccc3)CC2)cc(OCC)c1OCC	–	–	?	–	–	?
O=C(Nc1cccc(Cl)c1N1CCCC1)c1cc2ccccc2o1	?	–	–	?	–	21µM
O=C(Nc1cccc(S(=O)(=O)NC2=NCCC2)c1)c1ccccc1F	–	–	–	–	–	–
OCCCNc1cc(-c2ccnc(Nc3cccc(Cl)c3)n2)ccn1	?	?	0.13µM	–	?	?
COc1c(C)cc(S(=O)(=O)N2CCCC2)c(C)c1C	–	–	23.1µM	–	–	–
CCc1nc2ccc(C(=O)Nc3cccc(NS(C)(=O)=O)c3)cn2c1N(CC)Cc1cccc(Br)c1	?	·	?	23.1µM	?	·
COc1ccc(Cl)cc1NC(=O)Cn1cccc1	–	–	?	–	–	?
CC(=O)N1NC(=Nc2ccccc2)SC1(C)C	–	–	18µM	–	–	–
O=C(Nc1cccc(-c2csc(Nc3ccc(Cl)cc3)n2)c1)c1cc([N+](=O)[O-])cc(C(F)(F)F)c1	–	–	–	–	?	9.2µM
CC(C)c1ccc(NC(c2nnc(-c3ccccc3)o2)c2ccc(F)cc2Cl)cc1 (stereo not given)	·	·	–	·	–	·
Cc1nc(N2CCCCC2)c2c(C)c(C(=O)Nc3cccc(C(F)(F)F)c3)sc2n1	–	–	–	?	–	18µM
COC(=O)c1ccc(C(C(=O)NC2CCCCC2)N(Cc2ccc(F)cc2)C(=O)Cc2cccs2)cc1 (stereo not given)	–	–	3.7µM	–	–	–
SMILES	HT1080 IDH1KD tx	SW480 rerep	KB-V1 cytotox	HT1080NT lethal	KB-3-1 tox	MCF10A rereplic
COc1ccc(-c2csc(C(O)c3cccnc3)n2)cn1 (stereo not given)	–	·	–	–	–	·
COc1ccc(-n2nc(C(=O)NCC(=O)N3CCC(C)CC3)c3ccccc3c2=O)c(OC)c1	–	–	?	–	–	–
O=C1c2ccccc2C(=O)N1CCOCCN1C(=O)c2ccccc2C1=O	–	–	–	–	–	–
Cc1cccc(NC(=O)C2CCN(S(=O)(=O)c3ccc(Cl)cc3)CC2)n1	–	?	?	?	–	–
COCCn1c(-c2ccc(-c3ccc([N+](=O)[O-])cc3Br)o2)nc2c1c(=O)[nH]c(=O)n2CC(C)C	–	–	7.3µM	?	–	18µM
COc1ccc(-c2c3c(nc4sc(C(=O)Nc5cc(C)on5)c(N)c24)CCC3)cc1	?	18.4µM	–	–	–	1.46µM
COc1cccc(OC)c1C(=O)Nc1ccc(N2CCN(C(=O)c3cccs3)CC2)cc1	–	–	–	–	–	–
O=C(NNC(=O)c1cccc2ccccc12)c1ccccc1O	?	7.3µM	–	–	?	–
O=C(c1ccccc1)c1ccc(OCCCN2CCCC2)cc1	–	–	–	–	–	?
O=C(Cn1cnc2c(cnn2-c2ccc(F)cc2)c1=O)NCc1ccco1	18.4µM	?	8.2µM	?	9.2µM	14.6µM
COc1ccc(NC(=O)C2CCN(S(=O)(=O)c3ccc(OC)c(OC)c3)CC2)c(OC)c1	–	–	?	–	–	?
Cc1cc(NC(=O)CCC(=O)N(c2ccccc2)C(C(=O)NC2CCCC2)c2cccs2)no1 (stereo not given)	–	–	–	–	–	–
CCCCNC(=S)NC(=O)c1ccc(Cl)cc1Cl	–	–	–	–	–	–
COC(=O)c1sc2ccccc2c1NC(=O)c1ccc(S(=O)(=O)N2CCCCC2)cc1	–	–	–	–	–	–
CCc1nnc(NC(=O)c2nc(S(=O)(=O)Cc3ccccc3)ncc2Cl)s1	7.31µM	?	?	11.6µM	23.1µM	0.82µM
Cc1c(C(=O)O)cccc1-c1ccc(/C=N/n2cnnc2)o1	–	–	–	–	–	–
COC(=O)Cn1ccc(-c2ccc(Cl)cc2)c(C#N)c1=O	–	–	–	–	–	–
COCCN1CCN(C(=O)C2CCC(=O)N(CCc3ccc(Cl)cc3)C2)CC1 (stereo not given)	–	–	–	–	–	–
O=C(COc1ccccc1)NNc1c2ccccc2nc2ccccc12	?	–	18µM	–	–	–
COC(=O)c1ccc(Cn2c(O)c(N=O)c3ccccc32)o1	–	–	–	–	–	–
CCOC(=O)C1=C(COC(=O)[C@@H]2CCCN2S(=O)(=O)c2ccc(C)cc2)NC(=O)NC1C (stereo not given in full)	–	–	·	–	·	–
COc1cccc(NC(=O)CNC(=O)c2ccc(OC)c(OC)c2)c1	–	–	–	–	–	–
CCN(CC)CCn1c2ccccc2c2nc3ccc([N+](=O)[O-])cc3cc21	–	20.6µM	–	–	–	?
CC(=O)Nc1cccc(-c2ccnc3c2CC(C)(C(=O)Nc2cccc(C(C)=O)c2)O3)c1 (stereo not given)	15µM	·	–	–	?	·
C[n+]1cccc(C2C(C#N)=C(N)Oc3c2ccc2ccccc32)c1 (stereo not given)	15µM	18µM	?	12µM	?	?
COc1ccc2c(c1)OC13CCCCC1C2C(C(=O)c1ccccc1)C(=O)N3 (stereo not given)	–	–	–	–	–	–

Bioassay records: PubChem BioAssay, National Center for Advancing Translational Sciences (NCATS)
